DNA FID counter = counter-screen for HCV NS3 helicase inhibitors: DNA intercalator displacement; DNA fluorescent intercalator displacement, fluorescence; inhibition, % at 7.9 µM; hit rate 0.17% among 290,000; AID 1845; in the data active = inhibition above about 37%;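 note: 0% = vehicle and 100% = reference compound; higher means more ethidium bromide displaced from hairpin DNA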
beta cell repl = MIN6 beta-cell proliferation induction; MIN6 cells proliferation, ATPlite luminescence, 48 h; cells starved in 0.2% serum; 100% = growth in 10% serum; proliferation, % at 10 µM; hit rate 0.29% among 330,000; AID 2380;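 active = compounds whose signal lies at least 3.5 SD above the mean of all wells on their plate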;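 note: 0% = DMSO-treated cells in low-serum medium and 100% = 10% serum control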
RAD54 inh = blocks human RAD54 Holliday junction branch migration; inhibition, % at 10.4 µM; hit rate 0.14% among 360,000; FAM/BHQ fluorescence; Q92698;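 active = mean normalized replicate activity at least 40 and at least half of replicates scoring 40 or more; inconclusive = only one of the two criteria met; inactive = mean below 40 and under half of replicates reaching 40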;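 note: 0% = median of neutral control wells and 100% = median of positive control wells; inhibitors cause a drop in the FAM fluorescence signal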
PREPL inhibitor = inhibitors of human prolyl oligopeptidase-like enzyme PREPL | inhibition, % at 5.96 µM | recombinant PREPL, fluorescence polarization activity-based probe | Q4J6C6 | hit rate 0.68% among 320,000 | AID 2751; in the data active = inhibition above about 43%;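 note: 0% = enzyme with DMSO and 100% = wells lacking enzyme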
UBC13 polyUb = inhibitors of human UBC13 polyubiquitin chain formation | P61088 | inhibition, % at 20 µM | hit rate 0.47% among 330,000 | TR-FRET; in the data active = inhibition above about 45%, passing the limit was not always enough; inconclusive = no clear call, values can overlap the other calls
Target sequence (P61088 whole entry, looked up): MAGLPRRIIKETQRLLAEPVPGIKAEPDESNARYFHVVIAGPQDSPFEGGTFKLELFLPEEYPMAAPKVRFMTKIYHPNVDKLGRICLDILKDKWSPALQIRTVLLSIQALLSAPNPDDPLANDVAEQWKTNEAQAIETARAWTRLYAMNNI
RAD52 inh = blocks human RAD52 DNA annealing; P43351; recombinant RAD52 DNA annealing, FRET fluorescence; inhibition, % at 18.7 µM; hit rate 0.46% among 360,000; AID 651710;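 active = every replicate showing at least 50% inhibition; inconclusive = mean inhibition at least 50% but not in every replicate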
Target sequence (P43351 whole entry, looked up): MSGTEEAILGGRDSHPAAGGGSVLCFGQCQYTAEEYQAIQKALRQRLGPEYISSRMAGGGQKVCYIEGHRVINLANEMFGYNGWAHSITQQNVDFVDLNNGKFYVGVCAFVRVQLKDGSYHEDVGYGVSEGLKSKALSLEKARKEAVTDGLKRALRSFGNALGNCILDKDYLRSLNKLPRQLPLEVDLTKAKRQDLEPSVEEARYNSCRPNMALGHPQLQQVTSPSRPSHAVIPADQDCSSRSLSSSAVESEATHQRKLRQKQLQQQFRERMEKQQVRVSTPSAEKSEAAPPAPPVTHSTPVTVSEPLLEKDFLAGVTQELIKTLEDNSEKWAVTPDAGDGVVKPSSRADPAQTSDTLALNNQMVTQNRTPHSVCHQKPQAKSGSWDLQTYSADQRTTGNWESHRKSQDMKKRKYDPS
DNA binder FP = counter-screen for RAD52 inhibitors: DNA binding compounds; shares compounds with RAD52 inh; Salmon sperm DNA/acridine orange FP displacement; AC50, µM; hit rate 8% among 1,000; AID 652128;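 active = fitted half-maximal concentration for signal loss at or below twice the highest dose tested, in every separate run, actives reach about 64 µM in these data; inconclusive = runs disagree, or flat partial signal loss, or poor fit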
* marks the source's active call; other numbers are inactive results. A selection: hits, their analogues and other compounds. The true share with any hit is near 1.3%.

CN(C)CCCNc1cc(O)c2ncccc2c1 was read as beta cell repl -6, RAD54 inh -1, PREPL inhibitor 24, UBC13 polyUb inconclusive, RAD52 inh 70* and DNA binder FP inactive.
Screening CCn1c2ccccc2c2cc(CN3CCN(Cc4cc(OC)ccc4O)CC3)ccc21 returned DNA FID counter 31, beta cell repl -6, RAD54 inh 5, PREPL inhibitor 4, UBC13 polyUb 16, RAD52 inh 54* and DNA binder FP inactive.
CC(NCCCOc1cccc2ccccc12)c1ccccc1 (stereo not given) was read as DNA FID counter 34, beta cell repl -5, RAD54 inh 16, PREPL inhibitor -19, UBC13 polyUb 18 and RAD52 inh 40.
Cc1ccc(-c2ccc3c(c2)O[C@H](CN(C)Cc2ccncc2)[C@@H](C)CN([C@H](C)CO)S3(=O)=O)cc1 was read as RAD54 inh -5 and RAD52 inh 5.
`CC(=O)Nc1cccc(N/C(N)=N/c2nc(C)cc(C)n2)c1` gave DNA FID counter -6, beta cell repl -1, PREPL inhibitor -2, UBC13 polyUb 3, RAD52 inh 57* and DNA binder FP inactive.
For COc1cccc(OCC(O)CN2CCC(CN3C(=O)c4cccc5cccc(c45)C3=O)CC2)c1 (stereo not given) the results were DNA FID counter 14, beta cell repl -5, PREPL inhibitor 6, UBC13 polyUb 26, RAD52 inh 86* and DNA binder FP inactive.
Screening OC[C@@H]1CN(Cc2ccc3c(c2)OCO3)C[C@H](n2cnc3c(N4CCCC4)ncnc32)O1 returned RAD54 inh 4, RAD52 inh 86* and DNA binder FP inactive.
For O=C(NCC[C@@H]1CC[C@H](NC(=O)c2cnccn2)[C@H](CO)O1)Nc1ccc(F)cc1 the results were RAD54 inh 13 and RAD52 inh 14.
`COc1ccc(-c2ccc3n(c2=O)C[C@H]2[C@H](CO)[C@@H](C(=O)N(C)C)[C@@H]3N2Cc2ccncc2)cc1` gave RAD54 inh -16 and RAD52 inh 0.
COCCNc1nc(NCc2cccc(OC)c2)c2sc(-c3ccccc3)cc2n1 was read as RAD54 inh -5, RAD52 inh 80* and DNA binder FP inactive.
`CN/C(=C\[N+](=O)[O-])NCCSCc1ccc(CN(C)C)o1` gave beta cell repl 0, RAD54 inh -10, PREPL inhibitor -7, UBC13 polyUb -21, RAD52 inh 61* and DNA binder FP inactive.
For CN1[C@@H]2Cn3c(ccc(-c4cccc(F)c4)c3=O)[C@H]1[C@@H](C(=O)N1CCCCC1)[C@@H]2CO the results were RAD54 inh -9 and RAD52 inh -9.
`C[N+]1(CC(=O)NNc2c3ccccc3nc3ccccc23)CCOCC1` gave DNA FID counter 43*, beta cell repl 2, PREPL inhibitor 17, UBC13 polyUb -318, RAD52 inh 101* and DNA binder FP 9µM*.
`COCCNC(=S)Nc1ccc2nc(N3CCN(C)CC3)cc(C)c2c1` gave DNA FID counter 12, beta cell repl 3, RAD54 inh 22, PREPL inhibitor 14, UBC13 polyUb 1, RAD52 inh 52* and DNA binder FP inactive.
COc1ccc(/C=N/NC(=O)c2cc(OC)c(OC)c(OC)c2)cc1CN1CCc2cc(OC)c(OC)cc2C1C (stereo not given) was read as DNA FID counter 12, beta cell repl -4, PREPL inhibitor 3, UBC13 polyUb 0, RAD52 inh 53* and DNA binder FP inactive.
O=C(C[C@@H]1C[C@H]2c3cc(NC(=O)NC4CCCC4)ccc3O[C@H]2[C@H](CO)O1)NC1CCCC1 was read as RAD54 inh -1 and RAD52 inh -3.
For CC(=O)c1c(NCCc2ccccc2)nc(=S)n(-c2ccccc2)c1C the results were DNA FID counter -22, beta cell repl 0, PREPL inhibitor 9, UBC13 polyUb 1, RAD52 inh 58* and DNA binder FP inactive.
`COc1ccc(NC(=O)N2CCCCN3[C@H](CO)[C@H](c4ccc(C5=CCCC5)cc4)[C@@H]3C2)cc1` gave RAD54 inh -1 and RAD52 inh 4.
Screening C[C@H](CO)N1C[C@H](C)[C@H](CN(C)Cc2ccc(Oc3ccccc3)cc2)Oc2ncc(-c3cncnc3)cc2C1=O returned RAD54 inh -1 and RAD52 inh 5.
Screening COc1ccc(-c2csc(NC(=O)CN3C(=O)C4CC=CCC4C3=O)n2)cc1 (stereo not given) returned beta cell repl -3, RAD54 inh -6, PREPL inhibitor 20, UBC13 polyUb 7 and RAD52 inh -13.
`COCCOC(=O)c1c(C)n(C)c2ccc(OC(=O)c3c(OC)cccc3OC)cc12` gave DNA FID counter -45, beta cell repl 6, RAD54 inh -5, PREPL inhibitor 7, UBC13 polyUb 8 and RAD52 inh -2.
For CCn1c(C)c(C(C)=O)c(NCc2ccccc2)nc1=S the results were DNA FID counter -7, beta cell repl -3, RAD54 inh 7, PREPL inhibitor 42, UBC13 polyUb 25, RAD52 inh 68* and DNA binder FP inactive.
For CCn1nc(NC(=O)c2ccco2)c2cc3ccccc3nc21 the results were DNA FID counter -2, beta cell repl 2, RAD54 inh 19, PREPL inhibitor 17 and UBC13 polyUb -13.
For CC1=CC(C)(C)N=C(Nc2nc(C)c3cc(C)cc(C)c3n2)N1 the results were DNA FID counter 12, beta cell repl -6, RAD54 inh 32, PREPL inhibitor 8, UBC13 polyUb 34, RAD52 inh 79* and DNA binder FP inactive.
Screening CCN(CC)CCCN(C(=O)c1cccc(C)c1)c1nc(-c2ccc(OC)cc2)cs1 returned DNA FID counter 19, beta cell repl -5, RAD54 inh 19, PREPL inhibitor -12, UBC13 polyUb 22, RAD52 inh 58* and DNA binder FP inactive.
For O=c1c2c(-c3ccccc3)csc2nc2c3ccccc3c(NCCN3CCOCC3)nn12 the results were DNA FID counter 31, RAD52 inh 87* and DNA binder FP inactive.
Cc1cc(N)ccc1NC(=O)CN1CCCC1 was read as DNA FID counter 5, beta cell repl 0, RAD54 inh 24, PREPL inhibitor 1, UBC13 polyUb -4, RAD52 inh 101* and DNA binder FP inactive.
`Oc1ccccc1C=NCCCCCCN=Cc1ccccc1O` gave DNA FID counter 2, beta cell repl -1, RAD54 inh -16, PREPL inhibitor 5, UBC13 polyUb -4, RAD52 inh 59* and DNA binder FP inactive.
For CCCN(CCC)C(=O)CSc1nc2n[nH]c(C)c2c(=N)n1-c1ccc(OC)cc1 the results were DNA FID counter 8, beta cell repl -4, RAD54 inh 2, PREPL inhibitor 28 and UBC13 polyUb 1.
For O=C(C[C@H]1C[C@@H]2c3cc(NS(=O)(=O)c4ccc(F)cc4)ccc3O[C@@H]2[C@@H](CO)O1)NCc1cc(F)ccc1F the results were RAD54 inh -5 and RAD52 inh 7.
For Oc1ccccc1C=NCCN1CCN(CCN=Cc2ccccc2O)C1c1ccccc1O (stereo not given) the results were RAD54 inh 16, RAD52 inh 66* and DNA binder FP inactive.
